Each structure is given as a SMILES string. Unmarked numbers belong to inactive results. Inconclusive results are not listed. Calls of active or inactive are those of the source. Unless noted, calls follow the shape of the dose curve; as a rule, active = well fitted curve in the direction sought with a large enough effect; inconclusive = small, poorly fitted or top-dose-only effect, or another doubt; inactive = no such curve, though single readings can be large; an effect the other way counts as inactive or inconclusive. A value given as a limit tells only on which side of the number the result lay.

Experiment [1] can be described thus: AP1 Signaling Pathway (AID 357; active = well fitted curve in either direction with a large enough effect, not every such curve was filed as active;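 also: ME-180 reporter cells stimulated with EGF at its EC50 level; % is scaled to controls: 0 for no effect and ±100 for the full control effect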). The following applies: ME-180 AP-1-bla reporter, EGF-induced, beta-lactamase ratio, 5 h; at 7.69 µM (top of the series) unless noted. In a few lines: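 First, ME-180 AP-1-bla cells were cultured overnight at 37 °C in low-serum Opti-MEM. Next, titrated compounds with EC50 EGF were incubated 5 hours. Finally, CCF4 was added for 2.5 hours and the 460/530 nm ratio recorded.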

Experiment [2] concerns the target Cytochrome P450 1A2 (Homo sapiens) (UniProt P05177). Nature of the experiment: p450-cyp1a2 (AID 410; calls by dose curve; also: potency is read from the fitted curve at half-maximal effect). In a few lines: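 20nM CYP1A2 with 100uM Luciferin-ME (at Km) in 100mM KPO4; compound preincubated 10 min, NADPH regeneration added, 60 min at room temperature. Luciferin quantified by luminescence after detection reagent; normalized to 57 uM furafylline.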
The nature of experiment [3]: Stat Signaling Pathway (AID 446; active = well fitted curve in either direction with a large enough effect, not every such curve was filed as active;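 also: ME-180 cervical cancer cells given 40 pM IL-6 alongside compound; SIE-controlled beta-lactamase reporter measured as 460/530 nm FRET emission ratio; % is scaled to controls: 0 for no effect and ±100 for the full control effect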). In a few lines: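 ME-180 cells carrying a SIE-driven beta-lactamase reporter are stimulated with 40 pM IL-6 for 5 h at 37C in the presence of compound. The 460/530 nm FRET substrate ratio is read after 2.5 h at RT. Data are normalised to 300 pM IL-6 and to 125 nM JAK inhibitor controls.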
The target in experiment [4] is Glucocorticoid receptor (Homo sapiens) (UniProt P04150). Nature of the experiment: GR-GFP Redistribution (AID 450;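 active = compounds whose dose series gives a full or clear partial fitted curve of increased nuclear translocation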; also: potency is read from the fitted curve at half-maximal effect). The following applies: U2OS GR-GFP nuclear translocation, laser cytometry, 2 h.
Glucocorticoid receptor (Homo sapiens), sequence (P04150 whole entry, looked up): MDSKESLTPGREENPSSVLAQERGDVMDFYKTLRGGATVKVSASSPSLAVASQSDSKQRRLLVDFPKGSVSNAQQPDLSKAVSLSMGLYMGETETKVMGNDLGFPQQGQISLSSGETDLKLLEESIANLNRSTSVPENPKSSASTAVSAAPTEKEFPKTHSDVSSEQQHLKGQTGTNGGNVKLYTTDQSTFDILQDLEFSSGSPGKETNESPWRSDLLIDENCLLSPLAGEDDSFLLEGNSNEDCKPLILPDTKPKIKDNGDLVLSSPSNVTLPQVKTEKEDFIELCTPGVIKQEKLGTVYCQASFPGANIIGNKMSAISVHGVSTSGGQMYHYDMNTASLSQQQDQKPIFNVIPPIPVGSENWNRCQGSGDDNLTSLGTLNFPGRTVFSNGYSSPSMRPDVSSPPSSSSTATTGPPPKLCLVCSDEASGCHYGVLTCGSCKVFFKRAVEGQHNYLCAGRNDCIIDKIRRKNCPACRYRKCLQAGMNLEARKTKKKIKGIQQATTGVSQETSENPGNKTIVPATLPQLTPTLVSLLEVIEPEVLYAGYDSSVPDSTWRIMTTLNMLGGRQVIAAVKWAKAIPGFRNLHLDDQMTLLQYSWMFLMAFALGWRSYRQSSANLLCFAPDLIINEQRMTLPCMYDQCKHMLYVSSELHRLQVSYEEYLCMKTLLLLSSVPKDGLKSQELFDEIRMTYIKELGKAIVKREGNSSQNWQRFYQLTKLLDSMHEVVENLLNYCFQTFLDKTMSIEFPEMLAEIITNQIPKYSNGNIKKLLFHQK
The target is the same in experiment [5]. Nature of the experiment: GR-EFC Redistribution (AID 451; calls by dose curve; also: potency is read from the fitted curve at half-maximal effect). The following applies: CHO-K1 GR-EFC translocation, beta-gal luminescence, 2 h. Put shortly:
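CHO-K1 cells expressing nuclear EA and GR-ED fragments of b-gal; compounds titrated up to 46 uM final, 2 h at 37 C. GR nuclear translocation read as complemented b-gal luminescence after 1 h RT detection.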

Experiment [6] concerns the target Mitogen-activated protein kinase 10 (Mus musculus) (UniProt Q61831). Nature of the experiment: JNK3 AlphaScreen Assay (AID 530; active = well fitted curve in either direction with a large enough effect, not every such curve was filed as active;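 also: kinase came from lysate of stimulated human HepG2 cells; signal reports phosphorylation of biotinylated GST-cJun 1-79 at Ser73 with 10 µM ATP; % is scaled to controls: 0 for no effect and ±100 for the full control effect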). Put shortly:
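Pre-activated (IL-1β/TNFα) JNK3 in HepG2 lysates phosphorylates biotin-GST-cJun(1-79), 10 uM ATP; anti-phospho-cJun(Ser73) AlphaScreen read at room temperature, pH 7.6 Tris buffer. Compounds pre-incubated 15 min as titrations.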
Background: In Alpha technology, singlet oxygen from a donor bead excites a nearby acceptor bead.

Experiment [7] concerns the target 3',5'-cyclic-AMP phosphodiesterase 4B (Homo sapiens) (UniProt Q07343). Nature of the experiment: qHTS Assay for Inhibitors of PDE-IV (AID 607; active = well fitted activation curve with a large enough effect in the main read-out, with a control signal flat, not every such curve was filed as active; also: % of control where 0% means no effect). In a few lines: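 HEK293 ACTOne cells with CNG channel (1000/well), endogenous PDE4; membrane potential dye, compounds up to 22.9 uM final. Fluorescence Ex 535/Em 590; RO 20-1724 (100 uM final) as reference.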
Experiment [8] addresses Cytochrome P450 3A4 (Homo sapiens) (UniProt P08684). Nature of the experiment: qHTS Assay for Activators of Cytochrome P450 3A4 (AID 885). Also: nearly all actives have a fitted effect of over 65% in size. Put shortly: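 Human CYP3A4 (20 nM) with Luciferin-PPXE at 25 uM (its KM) in 200 mM KPO4; 10 min compound preincubation, then NADPH regeneration and 60 min reaction at RT. Luciferin read by luminescence; normalized to 57 uM ketoconazole full inhibition.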

In experiment [9] the target is Cytochrome P450 2D6 (Homo sapiens) (UniProt P10635). Nature of the experiment: qHTS Assay for Inhibitors and Substrates of Cytochrome P450 2D6 (AID 891). Also: potency is read from the fitted curve at half-maximal effect; nearly all actives have a fitted effect of over 60% in size. In a few lines:
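Human CYP2D6 (5 nM) with 30 uM Luciferin-ME EGE (at Km) in 100 mM KPO4, compound preincubated 10 min, then NADPH regeneration system for 60 min at room temperature. Luciferin read by luminescence; normalized to 1.43 uM quinidine.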

Experiment [10] addresses Dual specificity protein kinase CLK4 (Homo sapiens) (UniProt Q9HAZ1). Nature of the experiment: qHTS Assay for Inhibitors of CDC-like Kinase 4 (Kinase-Glo Assay) (AID 1770). Also: nearly all actives have a fitted effect of over 65% in size. Also: potency is read from the fitted curve at half-maximal effect. In a few lines: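 Luminescent ATP-depletion read-out (Kinase-Glo) after 4.5 h room-temperature reaction of Clk4 (25 nM final) with RS peptide (100 uM) and ATP (1 uM), pH 7.5 Tris buffer with MgCl2 and DTT.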
A general note: qHTS replaces the single test concentration by a dilution series.

For experiment [11] the target is unchanged. Nature of the experiment: qHTS Assay for Inhibitors of CDC-like Kinase 4 (ADP-Glo Assay) (AID 1771). Also: nearly all actives have a fitted effect of over 70% in size. Also: potency is read from the fitted curve at half-maximal effect. In a few lines:
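25 nM Clk4 with 100 uM RS repeat peptide and 1 uM ATP (final) in buffer with 2 mM MgCl2, 0.5 mM EGTA, 2.5 mM DTT, 0.01% Triton X-100; 1 h at room temperature; ADP-Glo luminescence for ADP formed.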

For experiment [12] the target is unchanged. Nature of the experiment: qHTS Assay for Inhibitors of CDC-like Kinase 4 (ADP-FP Assay) (AID 1795). Also: nearly all actives have a fitted effect of over 60% in size. Also: potency is read from the fitted curve at half-maximal effect. In a few lines: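 Kinase activity was measured as ADP production using Transcreener orange tracer (4 nM) and ADP antibody (1 ug/mL) fluorescence polarization, with ADP calculated from a calibration curve. The 1 h reaction contained 6.25 nM Clk4, 1 uM ATP and 100 uM RS peptide at pH 7.5 with Mg2+.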

For experiment [13], the target named is Ubiquitin carboxyl-terminal hydrolase 1 (Homo sapiens) (UniProt O94782). Nature of the experiment: Inhibitors of USP1/UAF1: Pilot qHTS (AID 504865). Also: nearly all actives have a fitted effect of over 35% in size. Also: potency is read from the fitted curve at half-maximal effect. Put shortly: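 Deubiquitinase activity followed as kinetic rhodamine fluorescence release from 150 nM Ub-Rho. 1 nM USP1/UAF1 with compound, after 15 min room-temperature preincubation, in HEPES pH 7.8 buffer containing TCEP, EDTA, BSA and Tween-20.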
Ubiquitin carboxyl-terminal hydrolase 1 (Homo sapiens), sequence (O94782 whole entry, looked up): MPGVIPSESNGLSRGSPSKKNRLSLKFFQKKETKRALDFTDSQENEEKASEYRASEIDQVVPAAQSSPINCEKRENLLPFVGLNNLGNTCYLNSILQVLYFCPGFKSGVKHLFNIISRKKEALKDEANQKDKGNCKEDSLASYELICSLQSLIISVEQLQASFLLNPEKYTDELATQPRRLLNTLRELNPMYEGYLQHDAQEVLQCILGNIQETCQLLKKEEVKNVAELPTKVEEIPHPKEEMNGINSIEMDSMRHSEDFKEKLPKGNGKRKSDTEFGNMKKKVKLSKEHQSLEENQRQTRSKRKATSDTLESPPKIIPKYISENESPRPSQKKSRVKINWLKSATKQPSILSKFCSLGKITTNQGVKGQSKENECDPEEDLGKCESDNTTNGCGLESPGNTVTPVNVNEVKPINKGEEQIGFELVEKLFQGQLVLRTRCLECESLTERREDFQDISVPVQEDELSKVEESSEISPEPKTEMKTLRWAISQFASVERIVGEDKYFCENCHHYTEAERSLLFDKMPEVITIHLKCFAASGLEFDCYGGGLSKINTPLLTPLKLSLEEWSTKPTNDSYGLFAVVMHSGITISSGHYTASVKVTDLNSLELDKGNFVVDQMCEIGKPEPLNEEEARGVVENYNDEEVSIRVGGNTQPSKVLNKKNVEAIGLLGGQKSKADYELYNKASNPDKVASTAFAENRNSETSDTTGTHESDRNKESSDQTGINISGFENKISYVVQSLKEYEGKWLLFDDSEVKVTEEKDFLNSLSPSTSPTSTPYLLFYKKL

A short description of experiment [14]: NFAT Signaling Pathway (AID 444; active = well fitted curve in either direction with a large enough effect, not every such curve was filed as active;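 also: carbachol stimulus at about its EC50 of 1 µM final; % is scaled to controls: 0 for no effect and ±100 for the full control effect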). The following applies: Jurkat NFAT-bla M1, carbachol, beta-lactamase ratio, 5 h; at 7.69 µM (top of the series) unless noted. In a few lines: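 Jurkat cells with NFAT-driven β-lactamase reporter and co-expressed M1 receptor, stimulated with carbachol (final 1 uM, ~EC50), compound titration, 5 h at 37 °C. CCF4 loaded 1 h at RT; 460/530 nm ratio gave %activity and AC50.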

The target in experiment [15] is Cytochrome P450 3A4 (Homo sapiens) (UniProt P08684). Nature of the experiment: qHTS Assay for Inhibitors and Substrates of Cytochrome P450 3A4 (AID 884). Also: potency is read from the fitted curve at half-maximal effect; nearly all actives have a fitted effect of over 50% in size. In a few lines: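 20 nM human CYP3A4 with 25 uM Luciferin-PPXE (at KM) in 200 mM KPO4, preincubated 10 min with compound; NADPH regeneration started a 60 min RT reaction. Luciferin detected by luminescence, normalized to 57 uM ketoconazole as full inhibition.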
Cytochrome P450 3A4 (Homo sapiens), sequence (P08684 whole entry, looked up): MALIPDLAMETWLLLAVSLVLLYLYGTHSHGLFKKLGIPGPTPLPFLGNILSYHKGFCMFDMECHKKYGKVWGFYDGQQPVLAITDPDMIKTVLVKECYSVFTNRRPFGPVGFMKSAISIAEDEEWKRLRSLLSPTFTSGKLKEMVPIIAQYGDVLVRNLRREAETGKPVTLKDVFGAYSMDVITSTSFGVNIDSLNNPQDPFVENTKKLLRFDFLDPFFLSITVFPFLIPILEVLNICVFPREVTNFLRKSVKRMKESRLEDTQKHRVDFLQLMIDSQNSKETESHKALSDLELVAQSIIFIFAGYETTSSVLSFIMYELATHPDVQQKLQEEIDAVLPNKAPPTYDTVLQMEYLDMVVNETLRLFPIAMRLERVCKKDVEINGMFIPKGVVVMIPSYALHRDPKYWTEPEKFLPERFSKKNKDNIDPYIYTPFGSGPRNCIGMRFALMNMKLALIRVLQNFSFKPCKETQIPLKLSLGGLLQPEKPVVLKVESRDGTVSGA

In experiment [16] the target is Cytochrome P450 2C19 (Homo sapiens) (UniProt P33261). Nature of the experiment: qHTS Assay for Inhibitors and Substrates of Cytochrome P450 2C19 (AID 899). Also: potency is read from the fitted curve at half-maximal effect; nearly all actives have a fitted effect of over 60% in size. Put shortly: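 Signal comes from luciferase acting on luciferin released by CYP2C19-mediated hydroxylation of Luciferin-H EGE, 10uM (KM). Assay mix: 5nM enzyme, 50mM KPO4; 60 min at 37C with NADPH regeneration. Data normalized against 57uM ketoconazole.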

Experiment [17] deals with Lysosomal acid glucosylceramidase (Homo sapiens) (UniProt P04062). Nature of the experiment: Glucocerebrosidase-p2 (AID 348; in the data active = potency below about 10 µM; also: potency is read from the fitted curve at half-maximal effect). The following applies: purified GBA, blue fluorogenic substrate, 40 min. In a few lines:
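Compounds titrated from 0.6 nM upwards against 0.2 nM enzyme in pH 5.9 citric acid/KH2PO4, taurocholate, tween-20; blue fluorogenic substrate 80 uM, 40 min room temperature, stopped and read Ex 365/Em 440 for AC50.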

Experiment [18] can be described thus: qHTS Assay for Identification of Small Molecule Agonists for Hypoxia Response Element Signaling Pathway (AID 914; active = well fitted activation curve with a large enough effect in the signal ratio, with a control signal flat, not every such curve was filed as active; the % refers to the signal ratio; also: potency is read from the fitted curve at half-maximal effect; as to activation: % of control where 0% means no effect). The following applies: ME-180 (cervical carcinoma) HRE-bla reporter, beta-lactamase ratio, CoCl2, 17 h; activation: stronger effect = higher value. In a few lines: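 AC50 values come from titration-series %Activity, taken as the 460/530nm ratio of CCF4 fluorescence (excitation 405nm). CellSensor HRE-bla ME-180 cells were treated 17 hours at 37 C with compound plus an EC50 level of CoCl2.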

In experiment [19] the target is Cytochrome P450 2C9 (Homo sapiens) (UniProt P11712). Nature of the experiment: qHTS Assay for Inhibitors and Substrates of Cytochrome P450 2C9 (AID 883). Also: potency is read from the fitted curve at half-maximal effect; nearly all actives have a fitted effect of over 60% in size. Put shortly:
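Signal: luciferase luminescence reporting luciferin produced by CYP2C9. Conditions: 10nM enzyme, Luciferin-H 100uM at KM, 25mM KPO4, 37C, 60 min NADPH-driven reaction. Reference: 57uM sulphaphenazole as 100% inhibition.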

Cytochrome P450 1A2 (Homo sapiens), sequence (P05177 whole entry, looked up): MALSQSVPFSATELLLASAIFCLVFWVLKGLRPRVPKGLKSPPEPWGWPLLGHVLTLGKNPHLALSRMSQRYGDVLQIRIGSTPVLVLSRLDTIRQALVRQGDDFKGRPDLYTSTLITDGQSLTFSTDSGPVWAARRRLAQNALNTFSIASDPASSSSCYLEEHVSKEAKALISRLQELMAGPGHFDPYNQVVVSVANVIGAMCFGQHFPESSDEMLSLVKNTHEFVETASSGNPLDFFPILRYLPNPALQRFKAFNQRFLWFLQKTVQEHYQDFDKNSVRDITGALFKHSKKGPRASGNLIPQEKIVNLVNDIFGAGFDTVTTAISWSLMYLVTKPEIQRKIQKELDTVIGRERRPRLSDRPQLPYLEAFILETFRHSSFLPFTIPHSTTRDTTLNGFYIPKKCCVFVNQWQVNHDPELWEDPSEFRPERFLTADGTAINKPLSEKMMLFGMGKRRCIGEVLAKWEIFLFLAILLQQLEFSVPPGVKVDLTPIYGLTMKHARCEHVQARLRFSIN
3',5'-cyclic-AMP phosphodiesterase 4B (Homo sapiens), sequence (Q07343 whole entry, looked up): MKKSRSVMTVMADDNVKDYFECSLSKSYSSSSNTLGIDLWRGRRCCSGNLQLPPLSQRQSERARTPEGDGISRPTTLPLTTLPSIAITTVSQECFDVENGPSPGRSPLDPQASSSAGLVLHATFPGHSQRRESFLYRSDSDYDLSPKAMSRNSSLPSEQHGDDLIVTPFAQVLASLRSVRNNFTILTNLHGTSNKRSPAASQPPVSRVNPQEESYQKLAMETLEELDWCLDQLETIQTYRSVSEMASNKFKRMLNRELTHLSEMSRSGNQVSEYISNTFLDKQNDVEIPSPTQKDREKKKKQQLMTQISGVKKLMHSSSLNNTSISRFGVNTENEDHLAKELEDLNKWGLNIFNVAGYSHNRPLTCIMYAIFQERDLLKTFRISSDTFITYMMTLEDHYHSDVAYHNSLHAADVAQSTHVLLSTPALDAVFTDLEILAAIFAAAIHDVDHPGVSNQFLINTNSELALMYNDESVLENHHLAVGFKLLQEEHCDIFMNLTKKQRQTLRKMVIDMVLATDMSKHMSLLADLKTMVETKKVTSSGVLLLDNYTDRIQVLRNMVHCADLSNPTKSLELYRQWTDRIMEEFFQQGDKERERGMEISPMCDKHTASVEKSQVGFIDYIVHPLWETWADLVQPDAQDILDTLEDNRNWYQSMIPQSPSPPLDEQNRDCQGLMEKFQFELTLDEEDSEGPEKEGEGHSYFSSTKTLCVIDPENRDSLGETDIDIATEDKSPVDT
Lysosomal acid glucosylceramidase (Homo sapiens), sequence (P04062 whole entry, looked up): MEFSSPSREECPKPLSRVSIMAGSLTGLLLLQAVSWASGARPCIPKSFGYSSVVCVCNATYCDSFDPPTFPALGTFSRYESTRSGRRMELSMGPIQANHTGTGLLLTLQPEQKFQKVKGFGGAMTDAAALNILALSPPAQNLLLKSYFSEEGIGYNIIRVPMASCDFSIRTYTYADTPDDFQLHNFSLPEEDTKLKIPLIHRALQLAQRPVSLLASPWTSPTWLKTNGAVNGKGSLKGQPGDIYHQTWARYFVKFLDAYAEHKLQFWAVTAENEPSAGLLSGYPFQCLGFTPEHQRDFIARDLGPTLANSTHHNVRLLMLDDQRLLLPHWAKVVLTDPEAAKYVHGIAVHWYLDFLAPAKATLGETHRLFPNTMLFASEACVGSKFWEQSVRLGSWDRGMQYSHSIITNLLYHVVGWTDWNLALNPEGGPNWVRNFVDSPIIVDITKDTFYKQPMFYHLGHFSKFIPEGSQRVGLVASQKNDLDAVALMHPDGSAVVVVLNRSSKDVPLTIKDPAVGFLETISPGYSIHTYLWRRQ
Dual specificity protein kinase CLK4 (Homo sapiens), sequence (Q9HAZ1 whole entry, looked up): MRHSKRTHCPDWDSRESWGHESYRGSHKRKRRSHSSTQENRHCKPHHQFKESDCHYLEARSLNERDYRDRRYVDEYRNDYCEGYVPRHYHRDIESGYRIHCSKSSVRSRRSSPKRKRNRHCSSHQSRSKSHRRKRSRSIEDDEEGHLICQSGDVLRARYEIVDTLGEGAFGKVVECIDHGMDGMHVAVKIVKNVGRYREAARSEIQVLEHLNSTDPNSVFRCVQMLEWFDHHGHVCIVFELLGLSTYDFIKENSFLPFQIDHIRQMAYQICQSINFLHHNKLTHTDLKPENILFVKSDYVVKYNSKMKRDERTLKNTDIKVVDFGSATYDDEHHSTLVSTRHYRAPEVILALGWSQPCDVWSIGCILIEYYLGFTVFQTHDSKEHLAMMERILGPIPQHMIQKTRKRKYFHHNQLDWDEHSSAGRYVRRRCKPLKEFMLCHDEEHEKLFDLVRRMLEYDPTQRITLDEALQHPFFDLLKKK
Cytochrome P450 2D6 (Homo sapiens), sequence (P10635 whole entry, looked up): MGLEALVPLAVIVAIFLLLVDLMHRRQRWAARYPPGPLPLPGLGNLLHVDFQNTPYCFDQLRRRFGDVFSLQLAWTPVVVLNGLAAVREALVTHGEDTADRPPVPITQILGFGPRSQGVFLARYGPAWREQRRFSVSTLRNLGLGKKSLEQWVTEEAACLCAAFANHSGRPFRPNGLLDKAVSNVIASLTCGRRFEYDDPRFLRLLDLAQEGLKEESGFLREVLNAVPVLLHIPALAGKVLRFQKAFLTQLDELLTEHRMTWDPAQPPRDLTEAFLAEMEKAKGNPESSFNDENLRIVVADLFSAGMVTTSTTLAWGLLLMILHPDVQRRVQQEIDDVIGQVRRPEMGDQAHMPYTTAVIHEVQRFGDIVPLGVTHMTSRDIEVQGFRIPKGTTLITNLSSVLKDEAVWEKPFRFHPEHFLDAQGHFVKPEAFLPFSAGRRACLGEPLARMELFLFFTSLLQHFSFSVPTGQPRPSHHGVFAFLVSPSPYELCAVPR

Regarding `CN(C)c1ccc(-c2cc(N(C)Cc3ccco3)ncn2)cc1`, the activity change, negative = inhibition in [1] was -23.1%. For the same molecule, the Potency is 0.316 µM (active) in experiment [2]; > 46 µM in [4]; > 46 µM in [5]; 7.94 µM (active) in [9]; 25.1 µM (active) in [10]; 31.6 µM (active) in experiment [11]. In addition, the molecule was called inactive in experiment [3] and in experiment [8]. Besides, the Potency result in experiment [6], in [7], in experiment [12] and in [13] was “inactive” in each case.

As for `COc1ccccc1-c1ccc2ncnc(N3CCOCC3)c2c1`, the Potency in experiment [2] was 0.631 µM (active); in [5], > 46 µM; in experiment [15], 6.31 µM (active); in experiment [16], 1.26 µM (active); in experiment [10], 11.2 µM (active); in [11] it was 12.6 µM (active). The Potency in [12] was 11.2 µM (active). The activity change, negative = inhibition in experiment [14] is 18.9%. Besides, the result in [3] and in experiment [8] was inactive. Further, the Potency entry in experiment [6] and in [13] was “inactive” each time.

For the molecule `COc1cccc(Nc2ncc3ncc(=O)n(Cc4ccc(F)cc4)c3n2)c1`, the Potency in [17] is > 11.4 µM; in experiment [4], > 9.22 µM; in experiment [5], > 46 µM; in experiment [10], 3.98 µM (active); in experiment [11], 2.51 µM (active). In addition, the results for the activity change, negative = inhibition in experiment [1] and in experiment [14] were -28.1% and -8.23%, respectively. Also, the call in [3] was inactive. The Potency entry in experiment [6] and in experiment [13] was “inactive” each time. For the same molecule, in experiment [18], the activation is -20.2%.

Regarding `COc1ccc(-c2nc3cnc(N4CCOCC4)nc3n(-c3ccc(OC)cc3)c2=O)cc1`, the Potency in [17] is > 11.4 µM; in experiment [2], 10 µM (active); in [18], 3.16 µM (active). The outcome in experiment [3] was inactive. The Potency result in experiment [7], in [10], in experiment [11] and in experiment [12] was “inactive” each time.

With `N#Cc1cccc(-c2nc(NCCN3CCOCC3)c3ccccc3n2)c1`, in experiment [1], the activity change, negative = inhibition is -13%. Further, the Potency in experiment [2] was 1 µM (active); in experiment [4], > 46 µM; in experiment [5], > 46 µM; in experiment [9], 7.94 µM (active); in experiment [10], 11.2 µM (active); in experiment [11] it was 6.31 µM (active). Moreover, the call in experiment [3] and in experiment [8] was inactive. The Potency result in [7] and in experiment [13] was “inactive” throughout. Besides, the activation in experiment [18] is -16.9%.

For the molecule `O=c1c(CCc2ccccc2)nc2cncnc2n1Cc1ccccc1`, in experiment [14], the activity change, negative = inhibition was -4.57%. Also, the call in experiment [3] was inactive. The Potency in experiment [5] was > 46 µM. The Potency result in experiment [6], in experiment [10], in experiment [11], in [12] and in experiment [13] was “inactive” each time.

Take `N#Cc1cccc(-c2ccc3ncnc(NCc4cccs4)c3c2)c1`: the Potency was > 11.4 µM in experiment [17]; 0.1 µM (active) in experiment [2]; > 46 µM in experiment [4]; > 46 µM in [5]; 3.16 µM (active) in experiment [15]; 10 µM (active) in [10]. The Potency in experiment [11] is 8.91 µM (active); in [13], 22.4 µM (active). Besides, the molecule was classed as inactive in experiment [3] and in experiment [8]. Further, the Potency entry in experiment [6] and in experiment [7] was “inactive” each time.

Take `COc1ccc(-c2nc3cnc(Oc4cccc(Cl)c4)nc3n(C[C@H]3CCCO3)c2=O)cc1`: in [1], the activity change, negative = inhibition is -13.7%. In addition, the Potency in experiment [2] is 5.01 µM (active); in [4], > 9.22 µM; in [5], > 46 µM; in experiment [19], 5.01 µM (active). For the same molecule, the Potency result in [7], in experiment [10], in experiment [11], in experiment [12] and in experiment [13] was “inactive” throughout. The result in experiment [8] was inactive.

The values are drawn from PubChem BioAssay (NCATS).
